Shown is part of a subset that was picked to be rich in hits.
Pf Dd2 inh: qHTS Primary assay for Inhibitors of Plasmodium falciparum Dd2 growth in vitro. P. falciparum Dd2 growth, SYBR Green, 72 h. Potency, µM (doses to about 28.9 µM), most hits filed as inhibitors. 4.3% of 120,000 active; active means well fitted inhibition curve with a large enough effect; further: nearly all actives have a fitted effect of over 65% in size
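Infected erythrocytes (Dd2, 0.3% parasitemia, 2.5% hematocrit final) are added to compound in RPMI-1640/Albumax II medium, grown 72 h at 37C in low oxygen, then lysed with saponin/Triton-X containing SYBR Green and read by fluorescence.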
A number is an active result.

Screening Cc1ccc2nc(-c3cccnc3)c(Nc3ccc(C(C)C)cc3)n2c1 returned Pf Dd2 inh inactive.
For CC(C)N[C@@H]1CO[C@H](CNC(=O)c2ccccc2)[C@H]1O the results were Pf Dd2 inh inactive.
`CC(C)(O)CCc1cccc(C(=O)NC2CCN(S(C)(=O)=O)CC2)c1` gave Pf Dd2 inh inactive.
For NC(=O)c1ccc(-c2nc3c([nH]2)CN(c2ncnc4ccsc24)CC3)cc1 the results were Pf Dd2 inh 10µM.
Screening Cc1nnc(-c2cc(-c3cnn(C)c3)ccn2)n1Cc1ccccc1 returned Pf Dd2 inh inactive.
`Cc1noc(C2CC3(CCN(C(=O)CCC4CCCC4)CC3)CN2C)n1` (centres undefined) gave Pf Dd2 inh 4.47µM.
Screening Cc1cc2nc(CO[C@H]3CN(C4CCN(C)CC4)C[C@H]3F)[nH]c2cc1C returned Pf Dd2 inh inactive.
For COc1cccc(C(=O)N2CCC(C(NC(=O)c3ccccc3)C(=O)NCc3ccco3)CC2)c1 (centres undefined) the results were Pf Dd2 inh 8.91µM.
Screening COC(=O)c1cn([C@H]2CO[C@H]3[C@@H]2OC[C@@H]3NC(=O)NCc2ccccc2)nn1 returned Pf Dd2 inh inactive.
Screening COc1ccc(CN2CCc3nc(C4CC4)nc(-c4ccc(O)cc4)c3C2)cc1 returned Pf Dd2 inh inactive.
Screening O=C(Nc1ccc2ncnc(N3CCCCC3)c2c1)c1ccccc1Br returned Pf Dd2 inh inactive.
CCc1noc(-c2cn(C3CCN(C(=O)c4ccc(C)cc4C)C3)nn2)n1 (centres undefined) was read as Pf Dd2 inh inactive.
`O=C(O)CCNc1c(-c2ccc(F)cc2)nc2cnccn12` gave Pf Dd2 inh inactive.
`COc1ncccc1-c1cc(-c2c(C)noc2C)cc2c1C(=O)N(C)C2=O` gave Pf Dd2 inh inactive.
`C=CCn1cc2c3c(cccc31)[C@H](CC(C)C)N[C@H](C(=O)NCc1ccc(OC)cc1)C2` gave Pf Dd2 inh inactive.
O=C(CN1CCN(c2ncccn2)[C@@H]2CS(=O)(=O)C[C@@H]21)NCc1ccco1 was read as Pf Dd2 inh inactive.
Screening Cc1ccn2c(Nc3ccc4c(c3)OCO4)c(-c3ccc(N(C)C)cc3)nc2c1 returned Pf Dd2 inh 12.6µM.
For Cc1cccc(NC(=O)c2ccc3c(c2)N(C)C2CCCCCN2C3=O)c1 (centres undefined) the results were Pf Dd2 inh inactive.
Screening Cc1cn2nc(C(=O)Nc3ccc(F)c(C)c3)cc2c(N2CCSCC2)n1 returned Pf Dd2 inh inactive.
CCCn1c(C)cnc1CC1CCCN(S(C)(=O)=O)C1 (centres undefined) was read as Pf Dd2 inh inactive.
For COc1ccc(C(=O)N[C@H]2CO[C@H]3[C@@H]2OC[C@H]3OC(=O)Nc2ccccc2)cc1 the results were Pf Dd2 inh inactive.
Screening Cc1nonc1CC(=O)N1CCCC(c2nnc(Cn3cccn3)n2C)C1 (centres undefined) returned Pf Dd2 inh inactive.
For C#CCNC(=O)c1ccc2nccn2c1 the results were Pf Dd2 inh inactive.
`O=C(c1ccccn1)N1CCN(C(=O)c2nnn3c2COC(c2ccccc2)C3)CC1` (centres undefined) gave Pf Dd2 inh inactive.
`O=C(CCOc1ccccc1)N[C@@H]1CCNC[C@H]1O` gave Pf Dd2 inh inactive.
Cn1nc(C2CCNCC2)n(CCc2ccccc2)c1=O was read as Pf Dd2 inh inactive.
`O=C(CCC1CCCN(CC2=Cc3cc(Cl)ccc3OC2)C1)Nc1ccccc1F` (centres undefined) gave Pf Dd2 inh inactive.
For COc1ccc(-c2cc3c(nc2-c2ccccc2)nc(C(=O)NCCN(C)C)n3C)cn1 the results were Pf Dd2 inh 7.1µM.
`CC(C)=CCN1CCCC2(Cc3ccccc3CNC2=O)C1` (centres undefined) gave Pf Dd2 inh 10µM.
CCOc1cc(-c2c(-c3ccccc3)ncn2CCNC(C)=O)ccc1OC was read as Pf Dd2 inh inactive.
CC(C)(C)C(=O)N1CCC(c2nnc(Cn3cncn3)n2C2CC2)CC1 was read as Pf Dd2 inh inactive.
`CCOC(=O)N1CCN(Cc2nc3cc(NC(=O)c4ccccc4OC)ccc3n2C(C)C)CC1` gave Pf Dd2 inh inactive.
Screening Cc1ccc(CN2CCCC3(CNc4ccccc4[S+](=O)([O-])N3)C2)cc1 (centres undefined) returned Pf Dd2 inh inactive.
Cc1ncc2c(c1CNC(=O)c1cccc(N3CCOCC3)c1)CCNC2 was read as Pf Dd2 inh inactive.
For O=C(NCCc1ccccc1)c1noc(-c2ccc(F)cc2)n1 the results were Pf Dd2 inh inactive.
For CN(CCCO)C(=O)c1cccc(CC2CCNCC2)c1 the results were Pf Dd2 inh inactive.
For COCc1cc(C[C@H]2CNCC[C@H]2CC(=O)N2CCN(c3ccccc3OC)CC2)no1 the results were Pf Dd2 inh inactive.
`CC1Oc2ccc(NC(=O)C3CCCC3)cc2CN(Cc2ccccc2Cl)C1=O` (centres undefined) gave Pf Dd2 inh inactive.
For COCC(=O)Nc1ccc(-c2noc([C@@H]3CCCN3CC(C)C)n2)cn1 the results were Pf Dd2 inh 11µM.
`Cc1cc(C(=O)N2CCC3(CC(=O)Nc4ccccc4N3)C2)ccc1Cl` (centres undefined) gave Pf Dd2 inh inactive.
`COc1ccc(-c2ccc(NS(=O)(=O)c3ccc(F)c(C(F)(F)F)c3)cc2)nn1` gave Pf Dd2 inh inactive.
Screening CC(C)CCN1C[C@@H](NC(=O)c2cccnc2)C[C@H]1CO returned Pf Dd2 inh inactive.
For O=C(Nc1ccc2c(c1)OCCO2)N1CCCC(Cn2cnc3cccnc32)C1 (centres undefined) the results were Pf Dd2 inh inactive.
C=Cc1ccc(Cn2c(=O)n(CC3CCC(C(=O)NC(C)C)CC3)c(=O)c3sccc32)cc1 (centres undefined) was read as Pf Dd2 inh 11µM.
Screening Oc1ccccc1-c1cc(C2=CCOCC2)c2cncn2c1 returned Pf Dd2 inh 1.3µM.
COc1ccccc1CNC(=O)c1ccc(CN2C(=O)NC3(CCOCC3)C2=O)cc1 was read as Pf Dd2 inh inactive.
For O=C1CCN(S(=O)(=O)c2ccccc2)CCCCCCN1 the results were Pf Dd2 inh inactive.
`CN1C(=O)CCC2(CNC(=O)c3cccs3)CCC=C12` (centres undefined) gave Pf Dd2 inh inactive.
O=C1Cc2c(-c3ccccc3)n[nH]c2CN1CCOc1ccccc1 was read as Pf Dd2 inh inactive.
For NC(=O)C1CCN([C@H]2[C@@H]3OC[C@@H](O3)[C@@H](NCc3ccc(F)cc3)[C@@H]2O)CC1 the results were Pf Dd2 inh inactive.
`COc1cccc(CN2CCc3c(cc(C(=O)NCc4ccccn4)n3C)C2)c1` gave Pf Dd2 inh 0.89µM.
`CCN(CC)Cc1cnc2c(C(=O)NCCc3cccs3)cnn2c1` gave Pf Dd2 inh inactive.
Cc1nc2c(c(NCCc3nc(C)c(Cl)s3)n1)CCNCC2 was read as Pf Dd2 inh inactive.
For Cc1ccc(C(=O)N2C[C@@H]3CCCN4CCC[C@@H]([C@H]34)[C@H]2CCCC(=O)Nc2ccccc2)cc1 the results were Pf Dd2 inh inactive.

Bioassay records (PubChem)
